Measured values: PubChem BioAssay (NCI)
About 83,000 compounds went through this panel and 20% of them were active in at least one assay; those are over-represented in the sample as a whole.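 Results are percent growth after 48 hours of single-concentration exposure. 100 means growth as in untreated cells, lower positive values show inhibition; negative values down to -100 show cell death.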 A number with no mark means an inactive call. Calls of active or inactive are those of the source.

These compounds were tested on A549/ATCC NSCLC (assay: NCI-60 one-dose screen, 48 h (100 = growth as untreated, 0 = no growth, -100 = all killed)). Details: 10 µM unless noted.
Protocol: Growth inhibition of the A549/ATCC human Non-Small Cell Lung tumor cell line is measured as a screen for anti-cancer activity. Cells are grown in 96 well plates and exposed to the test compound for 48 hours. Compounds are tested at a single concentration, which is 10^-5 M for most compounds. The reported endpoint is percent growth (GI% or GIPRCNT), where numbers from 0 - 100% represent growth inhibition, and numbers from -100% - 0 represent cell death. For example, a value of 40 represents 60% growth inhibition. A value of 0 means no net growth occurred over the course of the experiment. A value of -40 indicates 40% of cells at the beginning of the experiment died by the end of the experiment. A value of -100 means all cells are dead at the end of the experiment.
NCI-60 Human Tumor Cell Lines Screen was performed using the standard one-dose NCI protocol, which is described in more detail at https://dtp.cancer.gov/discovery_development/nci-60/default.htm.
Compounds with GIPRCNT values below 10 were considered active. Activity score was based on GIPRCNT using the following formula: […]
Score is 0 for GIPRCNT values of 100 or above, 50 for GIPRCNT values of 0, and 100 for GIPRCNT values of -100.

Going from `O=c1c2c(O)cccc2oc2c3c(cc(O)c12)O[C@H]1OC=C[C@@H]31` to `COc1ccc(-c2oc3cc(O)cc(O)c3c(=O)c2OC)cc1O`, the growth falls from 61% to 38%.

Going from `COc1cc(C(=O)c2cc(C(C)=O)c3c4ccccc4ccn23)cc(OC)c1OC` to `COc1ccc(Cn2cc3c(c2-c2cc(OC)c(OC)c(OC)c2)CCCc2cnoc2-3)cc1`, the growth falls from 61.1% to 33.6%.

First: Cc1nc(-c2cc3ccccc3c(N3CCN(C)CC3)n2)cs1
Second: CN1CCN(c2nc(-c3cnc4ccccc4n3)cc3ccccc23)CC1
The growth of the first is higher: 97.7% for the first, 75.9% for the second.

First: N#Cc1c(-c2cccs2)cc(-c2cnccn2)nc1SCC(=O)NNC(=S)Nc1ccc(F)cc1
Second: CCC(=O)Nc1ccc(-c2nc(-c3cccc(O)c3)c(-c3ccnc(Br)c3)[nH]2)cc1
The growth of the first is higher: 100% for the first, 83.6% for the second.

Compared with `CC(=O)Nc1nc2c(s1)C1=CC[C@H]3[C@@H]4CC[C@H](C(C)=O)[C@@]4(C)CC[C@@H]3[C@@]1(C)CC2`, `C=C1C(=O)O[C@@H]2/C=C(/C)C3=CC(=O)[C@@](C)(C[C@H](OC(=O)/C(C)=C\C)[C@@H]12)O3` is higher in growth: 51.7% for the first, 72.6% for the second.

First: O=C1c2c(c3c4cccnc4[nH]c3c3ccc4ccccc4c23)C(=O)N1CCN1CCNCC1
Second: CCN(CC)CCN1C(=O)c2c(c3c4cccnc4[nH]c3c3ccc4ccccc4c23)C1=O
The growth of the first is lower: 44% for the first, 60% for the second.

Compared with `CCC(C)[C@H]1OC(=O)[C@H](C(C)C)N(C)C(=O)[C@@H](C(C)C)OC(=O)[C@H](C(C)C)N(C)C(=O)[C@@H](C(C)CC)OC(=O)[C@H](C(C)C)N(C)C1=O` (stereo not given in full), `COc1cc(O)c2c(c1)[C@H]1O[C@@H]1C[C@H](O)[C@H](O)C(=O)/C=C\C[C@H](C)OC2=O` is higher in growth: 12.9% for the first, 72.3% for the second.

Going from `Cc1nn(-c2ccccc2)c2nc(CCl)[nH]c(=O)c12` to `COc1ccc(S(=O)(=O)NCCCNc2nccc(-n3cnc4ccccc43)n2)cc1`, the growth rises from 97.7% to 106%.

First: CCCC(=O)NC(c1cccnc1)c1cc(C(C)=O)c2cccnc2c1O (stereo not given)
Second: CCCC(=O)NC(c1cccnc1)c1cc(Cl)c2cccnc2c1O (stereo not given)
The growth of the first is lower: 18.9% for the first, 39.7% for the second.

Compared with `O=S(=O)(Nc1ccc(I)c(Cl)c1)c1ccc(-c2cnc(C3CC3)o2)cc1`, `COc1ccc(NS(=O)(=O)c2ccc(-c3cnc(C4CC4)o3)cc2)cc1Cl` is lower in growth: 50.3% for the first, 46.1% for the second.

First: COC[C@@]1(C)CC[C@]2(C)CC[C@]3(C)C(=CC[C@@H]4[C@@]5(C)CCCNC(C)(C)[C@@H]5CC[C@]43C)C2C1 (stereo not given in full)
Second: CCNC(=O)Oc1ccc(/C(=C(/C)c2ccccc2)c2ccc(OCCN3CCCC3)cc2)cc1
The growth of the first is lower: 55.7% for the first, 74.9% for the second.

First: COc1ccc2c(c1)c(-c1nnc(N)nc1-c1cn(C)c3ccccc13)cn2C
Second: CC(C)(C)n1nnnc1C(Nc1nccs1)c1cc2cccc3ccc4cccc1c4c32 (stereo not given)
The growth of the first is lower: 95.8% for the first, 108% for the second.

Compared with `O=C(COc1cccc2cccnc12)Nc1ccc(C(=O)/C=C/c2ccc(Cl)cc2)cc1`, `COc1cc(CNC(=O)/C=C/c2ccccc2)ccc1OCC(=O)NO` is higher in growth: 85.4% for the first, 101% for the second.

First: CS(=O)(=O)c1nccc(-c2c(-c3ccc(F)c(OCc4ccccc4)c3)nc3sccn23)n1
Second: CS(=O)(=O)c1nccc(-c2c(-c3ccc(F)c(OCCc4ccccc4)c3)nc3sccn23)n1
The growth of the first is higher: 103% for the first, 99% for the second.

First: CCNCCCn1c2c(c3cc(OC)c(OC)cc3c1=O)C(=O)c1cc(OC)cnc1-2
Second: CS(=O)(=O)c1nccc(-c2c(-c3ccc(F)c(OCc4ccc(F)cc4)c3)nc3sccn23)n1
The growth of the first is lower: 34.4% for the first, 104% for the second.

Compared with `O=C(NNc1nc2cc(F)cc(F)c2n2cccc12)c1ncccn1`, `O=C(NNc1nc2cc(F)c(F)cc2n2cccc12)c1ncccn1` is higher in growth: 18.7% for the first, 21.1% for the second.

Compared with `O=C(Nc1ccc(F)cc1)c1cc(-c2ccc(F)cc2F)ccc1O`, `O=S(=O)(Nc1ccc2c(c1)OC(F)(F)O2)c1ccc(-c2cnc(C3CC3)o2)cc1` is higher in growth: 30.6% for the first, 47.7% for the second.

Compared with `CCCCCCCCNC(=O)c1ccc(Cn2c(CCCC)nc3c(N)nc4ccccc4c32)cc1`, `CS(=O)(=O)c1ccc2c(c1)c1c(n2C(=O)c2ccc(Cl)cc2)CCCC1` is lower in growth: 57.7% for the first, 50.6% for the second.

Going from `O=S(=O)(Nc1cc(Cl)c(F)c(Cl)c1)c1ccc(-c2cnc(C3CC3)o2)cc1` to `CCN1CCN(Cc2ccc(C(=O)Nc3nc4ccc(Oc5ccnc(C(=O)NC)c5)cc4s3)cc2C(F)(F)F)CC1`, the growth rises from 41.5% to 60.1%.

`c1ccc(-c2n(Cc3ccc4ccccc4c3)c3c4ccccc4c4ccccc4c3[n+]2Cc2ccc3ccccc3c2)cc1` was tested, and the growth was -69.2% (active).
In the case of `CN1CCN(Cc2ccc(NC(=O)c3cncc(C#Cc4cnc5ccc(NC6CCOCC6)nn45)c3)cc2C(F)(F)F)CC1`, the growth is reported as -14.2% (active).
